# Measured values as given in PubChem BioAssay (Tox21).
# The source made the active and inactive calls. A call without a number means that no potency is given here. Calls follow the shape of the dose curve; as a rule, active = well fitted activation curve with a large enough effect in the repeat runs; inconclusive = weak or mixed curves; inactive = flat fitted curve, though single readings scatter.
# Assay: A CellTox Green Cytotoxicity Assay to monitor cytotoxicity in HepG2 cells - 0 hour (AID 1224882); also: nearly all actives have a fitted effect of over 35% in size
# Conditions: CellTox Green fluorescence; series mostly up to 76.8 µM
# Excerpt: National Center for Advancing Translational Sciences [NCATS]
# NIH Chemical Genomics Center [NCGC]
# U.S. Environmental Protection Agency [EPA]
# National Institutes of Environmental Health Sciences [NIEHS]
# National Toxicology Program [NTP]
# Cell-based models are critical for drug discovery. Determining the natural cytotoxic effects resulting from test compounds is an essential research activity. A CellTox Green Cytotoxicity Assay to monitor cytotoxicity in real time of continues cell culture during 40 hours of the compound treatment was used to screen Tox21 10K library compounds in HepG2 cells. CellTox Green Cytotoxicity Assay is a nonlytic, homogeneous, biofluorescent method to measure cytotoxicity in cell culture after experimental manipulation. The assay system uses a proprietary asymmetric cyanine dye that is excluded from viable cells but preferentially stains the dead cell's DNA. […] Viable cells produce no appreciable increases in fluorescence. Therefore, the fluorescence signal produced by the binding interaction with dead cell DNA is proportional to cytotoxicity.
# The mixture of HepG2 cell suspension and reagents were dispensed at 600cells/6 ul/well in 1536-well tissue culture treated black solid bottom plates using a Multidrop dispenser. After the assay plates were incubated at a 37 C/5% CO2 incubator for 5 hours, 23 nL of compounds dissolved in DMSO, positive and negative controls was transferred to the assay plate by a pintool work station. The plates were incubated at 37 C for 40 hours. The fluorescence intensity were measured at 0h, 8h, 16h, 24h, 32h and 40h time points using ViewLux plate reader during compound treatment.
# Potency is read from the fitted curve at half-maximal effect.
row,SMILES,Potency
1,NS(=O)(=O)c1cc(C2(O)NC(=O)c3ccccc32)ccc1Cl (stereo not given),inactive
2,CC1=CC(C)C(C=O)C(C)C1 (stereo not given),inactive
3,Cc1c(C)n(CCN(C)C)c2ccc(C(=O)OCCN(C)C)cc12,inactive
4,O=C1C(CCS(=O)c2ccccc2)C(=O)N(c2ccccc2)N1c1ccccc1 (stereo not given),inactive
5,CN(C)C(=O)Nc1ccccc1,inactive
6,O=C(O)/C=C/c1ccc(/C=C/C(=O)O)cc1,inactive
7,O=C1CC2(CCCC2)CC(=O)N1,inactive
8,NC(=O)Nc1nc2ccccc2[nH]1,inactive
9,c1ccc2cnncc2c1,inactive
10,CC/C=C\C#N,inactive
11,COc1ccc(NC(C)=O)cc1,inactive
12,C=CCOCC(O)CS(=O)(=O)O (stereo not given),inactive
13,COc1cc(C(=O)N2CCOCC2)cc(OC)c1OC,inactive
14,O=C(O)C(O)[C@H](O)[C@@H](O)[C@H](O)[C@H](O)CO (stereo not given in full),inactive
15,C=C(C)C1CC=C(C)C(O)C1 (stereo not given),inactive
16,CN1[C@@H]2CC[C@H]1CC(NC(=O)n1c(=O)[nH]c3ccccc31)C2 (stereo not given in full),inactive
17,CCC(C)OC(=O)N1CCCCC1CCO (stereo not given),inactive
18,COc1nc(C)nc(N)n1,inactive
19,CCCCCCCCN(C)CCCCCCCC,inactive
20,OCCCCCCO,inactive

row,SMILES,Potency
1,NC(=O)c1ncn([C@@H]2O[C@H](CO)[C@@H](O)[C@H]2O)c1N,10.7 µM (active)
2,CC(C)(C)N(CCO)CCO,inactive
3,c1ccc(SCCSc2ccccc2)cc1,inactive
4,CCCCCCCCCCC1CO1 (stereo not given),inactive
5,CN(C)CCOC(c1ccc(Cl)cc1)c1ccccn1 (stereo not given),inactive
6,CC(=O)NC(Cc1ccccc1)C(=O)O (stereo not given),inactive
7,CC(=O)OC(C)(C)C,inactive
8,CC(C)c1ccc2oc3nc(N)c(C(=O)O)cc3c(=O)c2c1,inactive
9,Cc1ncc(CSSCc2cnc(C)c(O)c2CO)c(CO)c1O,inactive
10,COCc1ccc(COC)cc1,inactive
11,O=S(=O)(O)c1ccccc1O,inactive
12,CCN(CC)C(=O)c1ccc(O)c(OC)c1,inactive
13,CC(C)c1cccc(O)c1,inactive
14,CCC(C)(C)C1CCC(OC)CC1 (stereo not given),inactive
15,CC1=CCC2C(C1)C2(C)C (stereo not given),inactive
16,CCCCCCCCCCCCCCC,inactive
17,CC(C)(O)c1ccccc1,inactive
18,OC1OC[C@@H](O)[C@H](O)[C@H]1O (stereo not given in full),inactive
19,NC(=O)c1c(Cl)cccc1Cl,inactive
20,CCc1cc(S(=O)(=O)O)c2cc(C(C)C)cccc1-2,inactive
